Measured values: PubChem BioAssay (NCATS)
Values joined by “and” are separate entries in the source; they are usually repeats but may differ in a detail not shown here. Equal entries are not always repeated. Results filed as inconclusive are left out. Unmarked numbers belong to inactive results. Active and inactive are the calls of the source. The call rests on the fitted dose curve; in most records, active means well fitted cell-killing curve with a large enough effect in the repeat runs; inconclusive means weak or mixed curves; inactive means flat fitted curve, though single readings scatter.

Assay: qHTS assay for small molecule agonists of the antioxidant response element (ARE) signaling pathway measured by Nrf2-dependant transcriptional activity - cell viability counter screen (AID 720653)
Details: ARE-bla HepG2 viability, CellTiter-Glo ATP luminescence, 16 h; max response: stronger effect = lower value
Source text: National Center for Advancing Translational Sciences [NCATS] NIH Chemical Genomics Center [NCGC] U.S. Environmental Protection Agency [EPA] National Institutes of Environmental Health Sciences [NIEHS] National Toxicology Program [NTP] Assay Overview: Oxidative stress has been implicated in the pathogenesis of a variety of diseases ranging from cancer to neurodegeneration. The antioxidant response element (ARE) signaling pathway plays an important role in the amelioration of oxidative stress. The CellSensor ARE-bla HepG2 cell line (Invitrogen) can be used for analyzing the Nrf2/antioxidant response signaling pathway. Nrf2 (NF-E2-related factor 2) and Nrf1 are transcription factors that bind to AREs and activate these genes. The CellSensor ARE-bla HepG2 cell line contains a beta-lactamase reporter gene under control of the Antioxidant Response Element (ARE) stably integrated into HepG2 cells. The activation of the report gene under culture conditions can be detected by fluorescence intensity. The cytotoxicity of the compounds against the ARE-bla HepG2 cell line was quantified by measuring the intracellular ATP content.
Assay Protocol Summary: ARE-bla HepG2 cells were dispensed at 2,000 cells/5 ul/well in 1536-well black wall/clear bottom plates using a Multidrop Combi (ThermoFisher Scientific, Waltham, MA) dispenser. After the assay plates were incubated at 37C/5% CO2 for 5 hrs, 23 nL of compounds dissolved in DMSO, positive controls or DMSO only was transferred to the assay plate by a pintool work station (Kalypsys, San Diego, CA). The plates were incubated at 37C/5% CO2 for 16 hrs. After 1 uL of LiveBLAzer B/G FRET substrate was added using a Flying Reagent Dispenser (FRD) (Aurora Discovery, San Diego, CA), the assay plates were incubated at room temperature for 2 hrs. The fluorescence intensity was measured by an Envision (PerkinElmer, Shelton, CT) plate reader. Cell viability using CellTiter Glo viability assay (Promega, Madison, WI) was also measured by adding 4 ul/well of CellTiter-Glo reagent into the same assay plate using a FRD. After 30 min incubation at room temperature, the luminescence intensity in the plates was measured using a ViewLux (PerkinElmer) plate reader.
On the % scale 0 is the no-effect control and ±100 the full control effect; potency means the concentration at half of the fitted maximal effect.

| SMILES | max response | Potency |
| --- | --- | --- |
| c1ccc2c(c1)ccc1c3ccccc3ccc21 | -24.7% | – |
| CCCCCCCCCCCC(=O)OC | – | 35.5 µM (active) |
| CNc1nc(=O)n(C2CCC(O)CC2)c(=O)n1C (stereo not given) | -6.82% | – |
| C[C@]12CC[C@@H]3c4ccc(O)cc4CC[C@H]3[C@@H]1CC[C@H]2O | -10.8% | – |
| CCCCCCC(C)OC(=O)COc1nc(F)c(Cl)c(N)c1Cl (stereo not given) | 17% | – |
| CCOCCOCCOCC | -4.14% | – |
| CC(C)(C)c1ccc(O)c(C(C)(C)C)c1 | -2.61% | – |
| CC(=O)/C=C/C1C(C)=CCCC1(C)C (stereo not given) | 1.13% | – |
| COC(=O)C(C)Oc1ccc(Oc2ncc(C(F)(F)F)cc2Cl)cc1 (stereo not given) | -10.2% | – |
| CC1COCc2cc3c(cc21)C(C)(C)C(C)C3(C)C (stereo not given) | -2.78% | – |
| CCCCCCCCCCCC[N+](C)(C)C | -23.2% | – |
| CCC(=O)C1C(=O)CC(C(=O)O)CC1=O (stereo not given) | 14.2% | – |
| S=C([S-])NCCNC(=S)[S-].S=C([S-])NCCNC(=S)[S-].[Mn+2].[Zn+2] | 17.6% | – |
| CC1(C)C(=O)NC(=O)N1CO | -2.23% | – |
| Cn1sccc1=O | -9.28% | – |
| CN(C)c1nc(=O)n(C2CCC(O)CC2)c(=O)n1C (stereo not given) | 6.16% | – |
| O=C(O)CCCCCCCCCCC(=O)O | -6.19% | – |
| CCCC/C=C/CCCCO | 0.665% | – |
| CCOC(=O)COc1cc(-n2ncc(C(F)(F)F)c(C)c2=O)c(F)cc1Cl | 9.1% | – |
| COc1ccc(OC)c(OC)c1 | 7.1% | – |

| SMILES | max response | Potency |
| --- | --- | --- |
| CC(C)Nc1nc(N)nc(Cl)n1 | -6.9% and -10.3% | – |
| CC(C)CCCCOC(=O)c1ccccc1C(=O)OCCCCC(C)C | -11% | – |
| CCCCCCCCCCCCCCN(C)C | -6.77% | – |
| Nc1cc(Cl)c(O)c(Cl)c1 | -17.9% | – |
| c1ccc2cc3c(ccc4ccccc43)cc2c1 | -18.2% | – |
| CCCCOCCOCCOCCO | 5.3% | – |
| CCOC(=O)CC(O)(CC(=O)OCC)C(=O)OCC | -8.63% | – |
| CC(=O)CC(=O)Nc1ccc(C)cc1C | -2.61% | – |
| CCCCCCCC/C=C\CCCCCCCC(=O)OC | -4.89% | – |
| CC(COCC(C)OC(=O)c1ccccc1)OC(=O)c1ccccc1 (stereo not given) | -9.83% | – |
| CCCCCCCCCCCC(=O)N(C)CC(=O)O | 19.7% | – |
| CC1(C)CC(N)CC(C)(CN)C1 (stereo not given) | -2.66% | – |
| Oc1ccc(Nc2ccccc2)cc1 | -6.61% | – |
| CC1(C)[C@@H](C=C(Cl)Cl)[C@@H]1C(=O)OCc1cccc(Oc2ccccc2)c1 | -5.58% | – |
| CCCCCCCCCCCCCCCO | -7.38% | – |
| CC(COc1ccc(C(C)(C)C)cc1)OS(=O)OCCCl (stereo not given) | -25.1% | – |
| C[Si]1(C)O[Si](C)(C)O[Si](C)(C)O[Si](C)(C)O[Si](C)(C)O1 | -13.9% | – |
| CCCCOCCOCCOC(=O)CCCCC(=O)OCCOCCOCCCC | -2.75% | – |
| C=C[Si](OCCOC)(OCCOC)OCCOC | 15.4% | – |
| OCCOCCOCCOCCO | 2.46% | – |
